# APOBEC3A inh = inhibitors of human APOBEC3A DNA deaminase. P31941. recombinant A3A, FAM/TAMRA ssDNA deamination fluorescence. inhibition, % at 20 µM. hit rate 0.41% among 330,000;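 active means at least 40% inhibition at 20 µM here, with at most 30% in a related deaminase screen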
# ADAM17 inh = inhibitors of human ADAM17. hit rate 0.83% among 370,000. recombinant ADAM17, EDANS/DABCYL FRET peptide cleavage. P78536. inhibition, % at 6.95 µM;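 active means inhibition above the mean of compounds lying between control limits plus 3 SD, set per campaign, cut at about 8.5% in these data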
# Target sequence (P78536 215-824 limits assumed): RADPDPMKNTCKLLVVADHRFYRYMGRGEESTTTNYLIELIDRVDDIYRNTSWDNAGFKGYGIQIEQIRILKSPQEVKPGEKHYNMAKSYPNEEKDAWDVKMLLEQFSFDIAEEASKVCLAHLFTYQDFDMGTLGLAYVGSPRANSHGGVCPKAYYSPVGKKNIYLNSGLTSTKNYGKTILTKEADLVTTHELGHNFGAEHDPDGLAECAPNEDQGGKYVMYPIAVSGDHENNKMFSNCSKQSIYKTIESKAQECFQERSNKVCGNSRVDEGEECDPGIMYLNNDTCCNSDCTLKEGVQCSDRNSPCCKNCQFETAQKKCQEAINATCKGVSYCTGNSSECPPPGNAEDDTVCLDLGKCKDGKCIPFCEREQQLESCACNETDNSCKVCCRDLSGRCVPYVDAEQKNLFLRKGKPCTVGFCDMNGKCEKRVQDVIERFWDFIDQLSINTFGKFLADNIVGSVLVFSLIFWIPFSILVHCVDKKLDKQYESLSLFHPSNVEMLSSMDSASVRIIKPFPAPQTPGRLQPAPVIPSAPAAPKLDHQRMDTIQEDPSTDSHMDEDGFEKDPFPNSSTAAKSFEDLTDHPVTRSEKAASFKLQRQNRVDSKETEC
# NRP1-CendR mod = NRP-1/CendR interaction modulation; O14786; FAM-RPARPAR peptide binding to NRP-1, fluorescence polarization; inhibition, % at 25 µM; hit rate 0.85% among 360,000; AID 602438;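 active means inhibition or corrected inhibition above about 18%, plus a signal ratio from 0.5 to 1.5, limit read from the data, passing the limit was not always enough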
# APOBEC3G inh = blocks human APOBEC3G single-stranded DNA deamination; hit rate 0.28% among 330,000; Q9HC16; recombinant A3G, ssDNA deamination FAM/TAMRA fluorescence; AID 493012; inhibition, % at 20 µM;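 active means inhibition of at least 40% at 20 µM, with no more than 30% in the related APOBEC3A deaminase screen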
# ADAM10 inh = inhibitors of human ADAM10. O14672. hit rate 0.62% among 370,000. AID 720582. inhibition, % at 7 µM. recombinant ADAM10, EDANS/DABCYL FRET peptide cleavage, 3 h;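 active means inhibition above a per-campaign cutoff equal to the mean of compounds falling between control-based bounds plus 3 SD, cut at about 20% in these data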
# A number is an active result; n = inactive; x = no result given. Compounds with a hit are over-represented: about 2.4% of the library has one in this group of screens.
SMILES,APOBEC3A inh,ADAM17 inh,NRP1-CendR mod,APOBEC3G inh,ADAM10 inh
Fc1ccccc1C(c1nnnn1C1CCCC1)N1CCN(Cc2ccccc2)CC1 (stereo not given),n,n,22,n,n
O=C(CCS(=O)(=O)c1ccccc1)Nc1ccc(F)cc1Cl,x,n,x,x,n
C=CCn1c(COc2ccc3c(c2)CCCC3)nnc1SCC(=O)Nc1cccc(SC)c1,n,16,n,n,31
CCOC(=O)c1c(NC(=O)Cn2nnc3ccccc32)sc2c1CCC(C)C2 (stereo not given),n,n,n,n,n
CCOc1ccc(NC(=O)CSc2nnc(COc3c(C)cccc3C)o2)cc1,n,n,24,n,n
NNC(=O)c1cc(-c2cccs2)nc2ccccc12,n,n,n,n,n
COCC(=O)OC1CCn2c1nc1c2C(=O)C(C)=C(NC(C)=O)C1=O (stereo not given),x,n,45,x,n
COc1ccc(NC(=O)c2ccc3c(c2)S(=O)(=O)c2ccccc2C3=O)cc1,n,n,n,n,n
COc1ccc(-n2c(CSc3ccc(Cl)cc3)n[nH]c2=S)cc1,x,n,x,x,n
COC(=O)C1CCN(CCCOc2ccc(CN3CCN(c4ccc([N+](=O)[O-])cc4)CC3)cc2)CC1,n,n,n,n,n
Cc1ccc(-n2c(C)cc(C)c(C#N)c2=O)cc1C,n,n,29.6,n,n
COc1ccc(NC(=O)c2cccc(C#N)c2)cc1NS(=O)(=O)c1ccc(F)cc1,n,n,n,n,n
O=C(c1ccccc1)n1ccc2ccc(-c3ccc4ccn(Cc5ccccc5)c4c3)cc21,x,n,x,x,n
CN(C)c1ccc(C(=O)NC2CCCCN(Cc3cccc(Cl)c3)C2=O)cc1 (stereo not given),x,n,x,x,n
COc1ccccc1CCn1cnc(-c2cccc(Br)c2)c1CC(C)C,x,n,x,x,n
Clc1ccc(N=c2ssnc2Cl)cc1,n,n,n,76,n
CCN(c1cccc(C)c1)S(=O)(=O)c1csc(C(N)=O)c1,n,n,n,n,n
CCCCCCCCN1[C@@H](CC(=O)O)c2ccc(C(F)(F)F)cc2S1(=O)=O,n,n,28,n,n
Cc1cccc(NC(=O)CSc2nnc(-c3ccc(S(=O)(=O)N4CCCC4)cc3)o2)c1,n,x,n,n,x
O=C(Oc1ccc(C(=S)N2CCOCC2)cc1Br)c1cc(Cl)ccc1Cl,n,n,n,n,n
COC(=O)[C@H]1C[C@@]2(n3ccc4ccccc43)c3ccccc3N(S(=O)(=O)c3ccccc3)[C@H]2N1,x,n,x,x,n
Cc1cccc(Nc2nc(N)c([N+](=O)[O-])c(N3CCCC(C)C3)n2)c1 (stereo not given),n,9.0,n,n,n
O=C(Cn1cnc2cc([N+](=O)[O-])ccc2c1=O)NCCc1ccc(Cl)cc1,n,n,20.2,n,n
CC[C@@H](CCCc1ccccc1OC)CCS(=O)(=O)C(C)(C)C,x,n,x,x,n
C[N+]1(CC(=O)OC2CCCCCCCCCCC2)CCCC1,n,n,n,n,n
SMILES,APOBEC3A inh,ADAM17 inh,NRP1-CendR mod,APOBEC3G inh,ADAM10 inh
CCC(C)(C)c1ccc(Oc2ccc(N)cc2)cc1,x,n,44,x,n
O=C(Cn1nnc(N2CCCCC2)n1)NN=Cc1ccccc1O,x,n,x,x,n
Cc1csc(SC(C)C(=O)NCc2ccc3c(c2)OCO3)n1 (stereo not given),n,n,26,n,n
COc1cc(CN2CCN(Cc3ccc(SC)cc3)CC2)cc(OC)c1O,n,n,23,n,n
CCOC(=O)C1CCCN(Cc2ccc(OC)c(OCc3ccccc3)c2)C1 (stereo not given),n,n,23,n,n
COc1ccccc1NS(=O)(=O)c1cc(C(=O)Nc2ccc(S(=O)(=O)Nc3onc(C)c3C)cc2)ccc1C,x,n,n,x,n
CCn1c(NC)cc(=O)n(C)c1=O,n,n,21,n,n
O=C(CSc1cccc2cccnc12)N/N=C/c1cccc(O)c1,n,n,n,n,n
O=C(NCC1CCCO1)c1ccc(COc2ccc(F)cc2)o1 (stereo not given),n,n,n,n,n
Cc1nn(-c2ccc(C(F)(F)F)cn2)c(C)c1Oc1ccccc1O,n,n,n,n,n
Cc1ccc(C(C#N)c2ccc(C(=O)c3ccc(F)cc3)cc2)cc1 (stereo not given),n,n,33,n,n
Cn1c(SCCS(=O)(=O)c2ccc(Cl)cc2)nnc1-c1ccccc1,n,n,32,n,n
COCc1cc(=O)[nH]c(/N=C(\N)Nc2ccc(C)cc2C)n1,n,n,27.0,n,n
Cc1ccc(C(=O)Nc2ccccc2C(=O)Nc2ccccn2)cc1Cl,n,n,28,n,n
CN(C)[C@H]1CCN(c2ccc3c(c2)OCCCN(C2CC2)S3(=O)=O)C1,x,n,x,x,n
Fc1ccc(N=c2ssnc2Cl)c(F)c1,n,n,n,74,n
C[C@H](NC(=O)c1[nH]cnc1C(=O)Nc1ccc(CNC(=O)OC(C)(C)C)cc1)C(=O)OC(C)(C)C,n,11,n,n,22
CCn1c(SCC(=O)N2CCN(c3ccc(F)cc3)CC2)nc2ccccc2c1=O,n,n,29,n,n
O=C(/C=C/c1ccccc1)NC1CC2CCC1C2 (stereo not given),n,n,n,n,n
Cc1cccc(C(=O)N[C@H]2CC[C@@]34CCCN3C(=O)CCC[C@H]4[C@H]2C)c1,x,n,x,x,n
O=C(c1cccs1)N1CCc2c([nH]c3ccccc23)C1c1ccccn1 (stereo not given),n,n,n,n,n
COc1cccc(NC(=O)COc2ccccc2C(N)=O)c1,n,n,32.1,n,n
N#CCCN(C(=O)Nc1ccc(Cl)cc1)c1ccccc1,n,n,n,n,n
COc1ccc(CC(=O)NNC(=S)Nc2ccccc2)cc1Br,n,n,n,n,n
CN1[C@@H](Cc2ccccc2)COc2cccc(N3CCCC3)c2S1(=O)=O,x,n,x,x,n
SMILES,APOBEC3A inh,ADAM17 inh,NRP1-CendR mod,APOBEC3G inh,ADAM10 inh
Cc1cc(C)n(-c2ccc(F)cc2)c(=O)c1C#N,n,n,n,n,n
COCC(=O)N(C)[C@H]1C[C@H]2c3[nH]c4cccc(-c5cccc(F)c5)c4c3CCN2C(=O)[C@H]1[C@H](C)O,x,n,x,x,n
COc1ccc(NC(=O)CSc2nnc(-c3n[nH]c4c3CCC4)n2N)cc1OC,x,n,x,x,n
C=C1c2ccccc2S(=O)(=O)N(Cc2ccccc2)C1COCc1ccccc1 (stereo not given),n,n,28,n,n
Cc1ccc(C)c(N2CCN(C(=O)c3cc4ccccn4n3)CC2)c1,n,x,21,n,x
N#CC1=C(N)NC(SCc2ccc(Cl)cc2)=C(C#N)C12CCCCC2,n,n,29,n,n
COc1cc(C(=O)c2c(C)c(CCC#N)n3ccccc23)cc(OC)c1OC,n,n,21,n,n
